Experimental data reported in the supplement of paper PMC7801607.

Assays:
CHO = test: % viability of CHO cells (MTT); higher = less toxic; conditions: 48 h
In short: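 For 48 h, attached CHO cells (10^6 cells/well, 200 µL, seeded the night before) were kept in fresh medium carrying compound at 2 or 20 µM. A colorimetric tetrazolium (MTT) assay then gave survival as percent viability versus untreated cells.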

HepG2-A16-CD81 = test: % inhibition of HepG2 viability (CellTiter-Glo); higher = more toxic; conditions: 5 µM
[1] = tested on: Plasmodium falciparum NF54 stage IV/V gametocytes; test: % inhibition of gametocyte viability (PrestoBlue); higher = more inhibition; conditions: 48 h
In short: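 Stage IV/V NF54 gametocytes at 2% gametocytaemia and 5% haematocrit (100 µL/well) were treated with compound at 1 or 5 µM and incubated for 48 h at 37 °C under stationary, hypoxic conditions. PrestoBlue (10 µL) was then added for 2 h, and fluorescence at 612 nm was read on 70 µL of transferred supernatant. Percent inhibition of gametocyte viability was normalised to vehicle and kill controls within one run.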

[2] = tested on: Plasmodium falciparum NF54 asexual blood stage; test: % inhibition of asexual blood stage proliferation (pLDH); higher = more inhibition; conditions: 72 h
In short: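 Plasmodium falciparum NF54 ring-stage cultures (1% haematocrit, 2% parasitaemia) were incubated with compound at 2 or 20 µM for 72 h at 37 °C under 4% CO2, 3% O2 and 93% N2. Survival was read at 620 nm with the parasite lactate dehydrogenase assay. Results were reported as percent inhibition of asexual proliferation relative to controls.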

[3] = tested on: Plasmodium falciparum NF54 stage IV/V gametocytes; test: % inhibition of gametocyte viability (ATP bioluminescence); higher = more inhibition; conditions: 24 h
In short: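 Stage IV/V NF54 gametocytes from density gradients (30,000 per well, 96-well plates) were incubated with compound at 1 or 5 µM for 24 h at 37 °C. A single run supplied percent inhibition of gametocyte viability, based on ATP measured with Promega BacTiter Glo and normalised to control wells.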

[4] = tested on: Plasmodium falciparum NF54 stage IV/V gametocytes; test: % inhibition of gametocyte viability (luciferase reporter); higher = more inhibition; conditions: 48 h
In short: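 Percent inhibition came from luminescence and was normalised to controls in a single run. Gametocytes (stage IV/V, NF54-Pfs16-GFP-Luc line, 2% gametocytaemia, 2% haematocrit) were treated with compound at 1 or 5 µM and incubated for 48 h at 37 °C without agitation under hypoxia. Readings used 30 µL lysate with 30 µL Promega luciferin substrate on a GloMax-Multi+ reader, integrating for 10 s.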

[5] = tested on: Plasmodium berghei ANKA liver stage in HepG2-A16-CD81; test: % inhibition of liver stage parasite viability (luciferase); higher = more inhibition; conditions: 5 µM; 48 h
Protocol: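 Single-concentration screen of the MMV Pandemic Response Box. P. falciparum NF54 asexual blood stages: pLDH assay, 72 h at 37 °C, 2 and 20 µM, n=2. Stage IV/V gametocytes (NF54): luciferase reporter (NF54-Pfs16-GFP-Luc, 48 h), ATP bioluminescence (24 h) and PrestoBlue (48 h) at 1 and 5 µM, n=1. P. berghei liver stage (luciferase in HepG2-A16-CD81, 48 h post infection) at 5 µM, n=4. All normalised to DMSO and kill controls as % inhibition.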
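Wherever % inhibition of HepG2 viability (CellTiter-Glo) is given: HepG2-A16-CD81 hepatoma cells plated as in the liver-stage assay but without sporozoites, with DMSO wells as negative and 25 µM puromycin as positive control.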

Row | SMILES | % viability of CHO cells (CHO; 2 µM) | % viability of CHO cells (CHO; 20 µM) | % inhibition of HepG2 viability (HepG2-A16-CD81) | % inhibition of gametocyte viability ([1]; 1 µM) | % inhibition of gametocyte viability ([1]; 5 µM) | % inhibition of asexual blood stage proliferation ([2]; 2 µM) | % inhibition of asexual blood stage proliferation ([2]; 20 µM) | % inhibition of gametocyte viability ([3]; 1 µM) | % inhibition of gametocyte viability ([3]; 5 µM) | % inhibition of gametocyte viability ([4]; 1 µM) | % inhibition of gametocyte viability ([4]; 5 µM) | % inhibition of liver stage parasite viability [5]
1 | Cc1nc(Nc2ccc(F)cc2)nc(N2CCc3ccccc3C2C)c1C (stereo not drawn) | 103% | 69.7% | 8.08% | 2.28% | 4.43% | 49.6% | 73.1% | < 0% | 43.7% | < 0% | < 0% | 52.5%
2 | O=C(N[C@H](CCS)C(=O)N[C@H](Cc1ccccc1)C(=O)O)c1cc2ccccc2[nH]1 | 78.3% | 74.3% | -0.7% | < 0% | < 0% | 1.01% | 7.64% | < 0% | < 0% | < 0% | 12% | 5.97%
3 | O=S(=O)(Nc1ccc(O)cc1)c1cccc2cccnc12 | 91.3% | 104% | 0.07% | < 0% | < 0% | 28.2% | 52.4% | < 0% | < 0% | < 0% | < 0% | -2.62%
4 | NNC(=O)c1ccncc1 | 94.3% | 96.5% | 8.54% | < 0% | 4.24% | 40.1% | 71.2% | < 0% | < 0% | 17.1% | < 0% | 22.9%
5 | O=C(Nc1ccc(F)cc1)c1nn(-c2ccccc2)c(=O)cc1Cl | 110% | 106% | 2.98% | 30.6% | 81% | 35.1% | 98.7% | 2.79% | 5.32% | 29.4% | 91.6% | 3.89%
6 | N#C/C(=C1/SC[C@H](c2ccc(Cl)cc2Cl)S1)n1ccnc1 | 113% | 118% | 10% | 11.8% | 16.4% | 48.7% | 22.8% | < 0% | < 0% | < 0% | 1.63% | 24%
7 | O=C(O)c1cc(-c2ccccc2)nc2ccccc12 | 114% | 94% | -0.148% | < 0% | < 0% | 27% | 90.2% | 1.38% | < 0% | 1.7% | < 0% | 38.5%
8 | O=C(O)C(Cc1c[nH]c2ccccc12)N1C(=O)c2ccccc2C1=O (stereo not drawn) | 89.9% | 92% | -0.93% | < 0% | < 0% | 33.4% | 72.4% | 8.39% | < 0% | 13% | 22.9% | 21.1%
9 | O=[N+]([O-])c1ccc2c(CCc3c[nH]c4ccccc34)c[nH]c2c1 | 101% | 143% | 0.942% | < 0% | 28% | 61.5% | 92.7% | < 0% | < 0% | < 0% | < 0% | -60.7%
10 | O=S(=O)(Nc1ccccc1)c1ccc(NC(=S)Nc2ccccc2)cc1 | 84.1% | 81.9% | -1.98% | 7.06% | 6.95% | 43.6% | 45.2% | < 0% | < 0% | < 0% | < 0% | 25.7%
11 | CC(C)Nc1nc2cc(Cl)c(Cl)cc2n1[C@H]1O[C@@H](CO)[C@H](O)[C@@H]1O | 71.9% | 56.9% | -5.75% | 17.6% | 14% | 66.8% | 55.9% | < 0% | < 0% | < 0% | < 0% | 12.5%
12 | COc1ccc(NS(=O)(=O)c2ccc(Cl)s2)cn1 | 98% | 100% | 6.74% | < 0% | 6.82% | 22.6% | 48.5% | < 0% | < 0% | 4.39% | < 0% | -1.42%
13 | O=C(CCc1ccc2c(c1)OCO2)NCc1ccc(-c2ccccc2F)cc1 | 87.7% | 94.9% | 8.8% | < 0% | < 0% | -4.07% | -11.2% | 4.23% | < 0% | < 0% | < 0% | 43.9%
14 | O=C1c2cccc3cccc(c23)C(=O)N1CC1CO1 (stereo not drawn) | 107% | 108% | -6.3% | 7.65% | 8.86% | 22% | 66.9% | < 0% | < 0% | < 0% | 3.81% | 14.1%
15 | COc1ccc2c(c1OC)C(=O)OC2C1c2c(cc3c(c2OC)OCO3)CCN1C (stereo not drawn) | 102% | -0.468% | 3.76% | < 0% | 5.61% | 42.6% | 68.3% | < 0% | < 0% | 2.79% | 9.42% | 19%
16 | O=C(NCc1ncc(C(F)(F)F)cc1Cl)c1c(Cl)cccc1Cl | 91.7% | 72.6% | 2.83% | < 0% | 3.98% | 18.8% | 1.98% | < 0% | < 0% | < 0% | < 0% | 34.7%
17 | O=C(O)CCNC(=O)c1ccccc1 | 112% | 60.6% | -2.32% | < 0% | -0.209% | 25.9% | 15.9% | < 0% | < 0% | < 0% | 6.13% | 16%
18 | Cc1ccc(NC(=O)c2cc(Cl)ccc2O)cc1 | 101% | -0.714% | 29.4% | < 0% | < 0% | 57.7% | 98.8% | < 0% | < 0% | 5.12% | 4.7% | 78.5%
19 | Nc1nc(NC2Cc3ccc(F)cc3C2)nc(N2CCCCC2)n1 (stereo not drawn) | 96% | 79.3% | 2.58% | 28.3% | 55.5% | 26.7% | 91% | 5.3% | < 0% | < 0% | 7.28% | 23.6%
